Laboratory results published in PubChem BioAssay.
Values joined by “and” are separate entries in the source; they are usually repeats but may differ in a detail not shown here. Identical values can stand only once. Active and inactive are the calls of the source. Unless noted, no stated cut-off is given here; in the data, active means parasite load remaining mostly below about 12% (no sharp cut-off); inactive means mostly above about 10%. Numbered stars: 1 amine (or outer) side, 2 acyl side, 3 side chain; on linkers, the order of the positions; unused ones are H or OH. Bridge positions count the residues as written; N and C are the ends. Square brackets hold non-standard residues; d marks the D form. Peptide text beside a SMILES is read from it. * marks the point of attachment. X4 = NC1=N[C@@H]([C@H](N[*:1])C(=O)[*:2])C[C@H](O)N1; ΔAla(Z-3-ureido) = NC(=O)N/C=C(\N)C(=O)O; β3hOrn = NCCC[C@H](N)CC(=O)*; Dap = NC[C@H](N)C(=O)O

Columns and labels:
[1] = P. berghei load reduction in hepatocytes – cell-based, HepG2, luciferase luminescence, HepG2 viability, primary screen (AID 624349);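 further: 100% = mean of DMSO negative control wells on the same plate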; details: P. berghei liver stage in HepG2, luciferase luminescence, concentration not given here; parasite load remaining: stronger effect = lower value; viability: measured here: HepG2 viability without parasites
[2] = viability loss with induced miR-34 in A549 – imaging, A549 dox-inducible miR-34, nuclei and caspase counts, primary screen (AID 1347080;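 active means compounds whose cell count with miR-34 switched on is under 0.7 times the count with it off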); details: A549 miR-34 inducible, Hoechst nuclei count, 48 h
[3] = MELAS cybrid and Rieske KO viability enhancers – cell-based, MELAS cybrids, Rieske KO mouse fibroblasts, CellTiter-Glo, primary screen (AID 1508586;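 active means mean z-score across replicates of 1.96 or higher in either the MELAS or the Rieske mutant cell line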;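 further: z relative to plate mean and SD of compound and empty wells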); details: low glucose
[4] = molecular target: NAD(+) hydrolase SARM1 (Homo sapiens) (UniProt Q6SZW1); assay: blocking NAD cleavage by SARM1 SAM-TIR – cell lysate, NAD-Glo luminescence (AID 1508614;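 active means compound whose remaining NAD level is above about 45 nM, limit read from the data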); details: SAM-TIR HEK293T lysate NADase, at 1 µM, stronger effect = higher value
NAD(+) hydrolase SARM1 (Homo sapiens), sequence (Q6SZW1 whole entry, looked up): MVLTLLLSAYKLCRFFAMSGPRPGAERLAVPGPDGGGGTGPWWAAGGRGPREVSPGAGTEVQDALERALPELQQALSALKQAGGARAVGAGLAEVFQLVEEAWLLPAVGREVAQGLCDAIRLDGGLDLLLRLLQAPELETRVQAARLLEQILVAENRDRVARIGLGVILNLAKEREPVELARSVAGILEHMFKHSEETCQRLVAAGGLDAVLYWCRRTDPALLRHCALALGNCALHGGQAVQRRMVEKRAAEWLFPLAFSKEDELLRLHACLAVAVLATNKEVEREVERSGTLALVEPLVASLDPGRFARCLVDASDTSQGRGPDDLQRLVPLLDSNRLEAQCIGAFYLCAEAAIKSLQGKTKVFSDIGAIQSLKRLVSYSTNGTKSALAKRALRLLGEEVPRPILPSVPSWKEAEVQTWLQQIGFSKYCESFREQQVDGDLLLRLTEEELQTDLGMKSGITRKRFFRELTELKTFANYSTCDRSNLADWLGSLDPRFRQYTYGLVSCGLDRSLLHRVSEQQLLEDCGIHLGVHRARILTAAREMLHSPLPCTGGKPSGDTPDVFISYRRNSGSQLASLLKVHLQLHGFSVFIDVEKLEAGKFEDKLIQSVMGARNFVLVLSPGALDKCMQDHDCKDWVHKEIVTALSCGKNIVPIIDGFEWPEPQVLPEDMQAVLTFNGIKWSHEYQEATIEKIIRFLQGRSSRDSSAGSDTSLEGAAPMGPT

[5] = stronger effect = lower value, cell number ratio, induced over uninduced
[6] = measured here: relative caspase fold change +Dox/-Dox
[7] = measured here: total cells with miR-34 induction, stronger effect = lower value
[8] = measured here: total cells without miR-34 induction
[9] = MELAS cybrid survival, CellTiter-Glo 48 h, stronger effect = higher value
[10] = Rieske KO mouse fibroblast survival, CellTiter-Glo 72 h

Row | SMILES | parasite load remaining [1] | viability [1] | fold change [2, 5] | fold change [2, 6] | cell count [2, 7] | cell count [2, 8] | z-score [3, 9] | z-score [3, 10] | remaining NAD [4]
1 | C[C@]12CC[C@@H]3c4ccc(OS(=O)(=O)O)cc4CC[C@H]3[C@@H]1CCC2=O | 64.3% (inactive) and 61.4% (inactive) | 99.3% and 74.8% | 0.873 (inactive) | 0.967 | 9010 | 10300 | -0.105 (inactive) | -0.186 | 10 nM (inactive)
2 | NCCC[C@H](N)CC(=O)N[C@H]1CNC(=O)[C@H]([C@H]2C[C@H](O)NC(N)=N2)NC(=O)/C(=C/NC(N)=O)NC(=O)[C@H](CO)NC(=O)[C@H](CO)NC1=O (β3hOrn-[Dap]SS[ΔAla(Z-3-ureido)][X4]; lactam 1-C) | 90.6% (inactive) | 75% | 0.967 (inactive) | 0.791 | 9150 | 9470 | -0.695 (inactive) | -0.532 | 10 nM (inactive)
